Screening data: PubChem BioAssay, SRMLSC
Shown are actives, neighbours in structure and some others; about 6.8% of the full set was active somewhere.
Abs 340nm: compounds absorbing at 340 nm. 65,000 tested, under 10 active. compound absorbance at 340 nm, fold over control. fold change at 10 µM;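 active = at 10 µM dose, initial 340 nm absorbance at least 2 fold that of control wells; inactive = change under 2 fold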;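 also: initial absorbance extrapolated from kinetic A340 decline of NADH oxidation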
Spn MK inh: blocks S. pneumoniae mevalonate kinase. purified MK, PK/LDH-coupled NADH absorbance 340 nm. inhibition, % at 10 µM. 65,000 tested, 0.48% active;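 active = ranked among the strongest by inhibition in the single 10 µM screen, a fixed top-ranked set picked for dose follow-up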
Fluor 339 460: intrinsic fluorescence of library compounds, ex339/em460 – biochemical, MLSMR library, data from DPM-DC assay, artefact control, profiling panel. compound autofluorescence, ex339/em460 nm, NADH buffer; active compounds read high; 1 = no-compound wells, NADH background. fluorescence fold increase at 10 µM. 65,000 tested, 5.5% active. AID 709;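 active = at 10 µM, mean starting fluorescence two-fold or more over control wells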;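 also: signal is the first read of a kinetic run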
Spn PMK inh: S. pneumoniae PMK inhibition; purified PMK, PK/LDH-coupled NADH absorbance 340 nm; inhibition, % at 10 µM; 65,000 tested, 0.49% active; AID 539;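 active = top-ranked compounds by inhibition in the single 10 µM screen, taking a fixed number of the strongest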;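 also: 0% = full reaction with DMSO carrier and 100% = background rate without enzyme reaction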
NADH coupling: blocks coupling enzymes of NAD/NADH assays; coupled PK/LDH NADH assays, four targets; IC50, µM (series often up to 10 µM), for the others: top-dose inhibition; 65,000 tested, 0.02% active; AID 774;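 active = single-dose screening hits from any of four coupled enzyme assays that gave an IC50 when retested across doses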;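 also: the DPM-DC format reads NADH fluorescence rather than 340 nm absorbance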
DPM-DC inhibit: S. pneumoniae DPM-DC inhibition. purified DPM-DC, PK/LDH coupled NADH fluorescence. calls only at 10 µM. 65,000 tested, 0.49% active. AID 556;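 active = the 320 compounds with the highest percent inhibition in the single-dose primary screen, excluding strongly autofluorescent ones, cut at about 32% in these data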;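 also: kinetic rate of NADH fluorescence loss reporting ADP formed by the decarboxylase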
Starred values were filed as active, the others as inactive; i = inactive; nt = not tested or not shown; + = active, no number; [ ] = another dose, or the depositor's remark.

SMILES	Abs 340nm	Spn MK inh	Fluor 339 460	Spn PMK inh	NADH coupling	DPM-DC inhibit
COc1ccccc1N(C(=O)c1snc(C(N)=O)c1N)C(C(=O)NC1CCCC1)c1ccco1 (centres undefined)	1.02	6.0	2.85*	10.0	15.0%	i
CCOc1cc(NC(=O)c2ccco2)c(OCC)cc1NC(=O)CCc1ccc(OC)cc1	1.01	0.0	2.11*	16.0	4.0%	+[fluoresces]
COC(=O)C(NC=O)C(O)(Cc1ccccc1)C(F)(F)F (centres undefined)	1.01	0.0	1.04	10.0	3.0%	i
Cc1ccc2oc(=O)c3cc(C(=O)N4CCN(C(=O)c5ccco5)CC4)sc3c2c1	1.16	4.0	1.26	7.0	5.0%	i
Cc1cc(N2CCC(C)CC2)n2ncc(-c3ccccc3)c2n1	1.03	9.0	3.02*	13.0	10.0%	i
CC1=C(C(=O)OC(C)C)C(c2cccs2)C2=C(CCCC2=O)N1 (centres undefined)	1.06	4.0	1.52	1.0	2.0%	i
CCOc1ccc(C2C=C(c3ccc(C)cc3)Nc3nnnn32)cc1 (centres undefined)	1.04	14.0	1.19	5.0	6.0%	i
COc1ccc(-c2nc(NC(=O)CSc3nnc(C)s3)ns2)cc1	1.06	7.0	2.78*	2.0	13.0%	i
COc1ccccc1-c1ccc(C(=O)O)o1	1.04	0.0	3.3*	12.0	9.0%	i
CC(C)CNC(=O)c1cccc(NC(=O)C2CCCO2)c1 (centres undefined)	1.01	5.0	1.09	0.0	3.0%	i
COc1ccc(-c2ccc(-c3noc(C4CCCCC4)n3)c(OC)n2)cc1	1.08	6.0	3.67*	10.0	8.0%	nt
CCCC(=O)Nc1cc(-c2cn3cccnc3n2)ccc1OC	1.08	0.0	4.5*	13.0	7.0%	nt
COCCn1c(CNc2ccc(F)cc2)nnc1SCC(=O)Nc1ccc(OC)cc1OC	1.01	8.0	1.09	15.0	8.0%	i
COCCNC(=O)c1cc2c(-c3ccc(Cl)cc3)nn(C)c2s1	1.06	0.0	2.16*	7.0	4.0%	nt
O=C1CCCN1CCC1CCN(C2CC(=O)N(c3ccc(Cl)cc3)C2=O)CC1 (centres undefined)	1.04	8.0	1.09	0.0	3.0%	i
Cc1ccc2[nH]c(=O)c3cc(C(=O)N4CCN(C(=O)c5ccco5)CC4)sc3c2c1	1.1	13.0	2.03*	8.0	11.0%	nt
Cc1ccc(N(CC(=O)N2CC(=O)Nc3ccccc32)S(=O)(=O)c2ccc3c(c2)OCCO3)cc1	1.05	10.0	1.11	0.0	3.0%	i
Cc1oc2c(C)c3oc(=O)c4c(c3cc2c1C)CCCC4	1.05	5.0	1.53	2.0	5.0%	i
Cc1cc(C)n(C(C)n2nc(C)cc2C)n1	0.98	6.0	1.02	9.0	4.0%	i
CC(=O)Nc1c(-c2ccc(F)cc2)nc2ccccn12	1.01	4.0	1.73	1.0	1.0%	nt
CNc1nnc(-c2cc3ccccc3oc2=O)s1	1.06	3.0	2.3*	3.0	4.0%	i
CCOC(=O)c1ccc(N2C(=O)CC(NC3CCN(C(=O)c4cccc(Cl)c4)CC3)C2=O)cc1 (centres undefined)	1.03	0.0	1.11	2.0	1.0%	i
Cc1oc2cc(O)ccc2c(=O)c1Oc1ccccc1Br	1.07	0.0	2.2*	5.0	3.0%	nt
CCN(CC)CCNC(=O)CCCCn1c(=S)[nH]c2c([nH]c3ccc(OC)cc32)c1=O	1.05	42.0*	1.62	1.0	14.0%	i
CCOC(=O)C1=C(C)NC(C)=C(C(=O)OC)C1c1cccc(Cl)c1Cl (centres undefined)	0.99	7.0	1.39	6.0	3.0%	i
SMILES	Abs 340nm	Spn MK inh	Fluor 339 460	Spn PMK inh	NADH coupling	DPM-DC inhibit
CCOC(=O)C1CCCCN1Cc1ccc(F)c(Br)c1 (centres undefined)	1.04	45.0*	1.07	0.0	15.0%	i
CC(=O)N1C(C(=O)O)CSC1c1ccc(C)cc1 (centres undefined)	1.03	0.0	1.02	2.0	1.0%	i
COc1ccc(C(=O)O)cc1Nc1cc(C)nc2ncnn12	1.04	0.0	1.09	0.0	0.0%	i
COc1ccc(S(=O)(=O)N(CC(=O)NCc2ccco2)C2CCCCC2)cc1OC	1.02	2.0	1.09	0.0	1.0%	i
CCOC(=O)C1CCN(Cc2ccc(O)c(OC)c2)CC1	1.05	34.0	1.03	0.0	11.0%	i
COc1ccc(C2C=C(c3ccccc3)Nc3ncnn32)cc1 (centres undefined)	1.04	7.0	3.39*	12.0	6.0%	nt
CCCCCCNc1cc2n(c(=O)n1)CCc1cc(OC)c(OC)cc1-2	1.13	7.0	3.36*	8.0	8.0%	nt
O=C(NCc1ccccn1)C1CCN(S(=O)(=O)N2CCCC2)CC1	0.99	3.0	1.11	0.0	1.0%	i
COC(=O)c1ccc(-n2nnnc2SCc2ccccc2OC)cc1	1	7.0	1.11	18.0	8.0%	i
CCOc1ccccc1Oc1c(C)oc2cc(OC(=O)N3CCOCC3)ccc2c1=O	1.02	4.0	1.09	7.0	4.0%	i
COc1ccc(CCNc2oc(-c3ccccc3OC)nc2C#N)cc1	1.01	16.0	2.96*	18.0	6.0%	nt
O=C(c1cc2nc(-c3ccco3)cc(C(F)(F)F)n2n1)N1CCCCCC1	1.13	5.0	2.17*	13.0	9.0%	nt
Cc1ccc(-n2c(CSc3nc(C)cc(C)n3)nnc2SCC(=O)NCc2ccco2)cc1	0.96	4.0	1.05	26.0*	11.0%	i
Cc1ccc2c(c1)-c1cc(C)nn1C(c1sccc1C)N2 (centres undefined)	1.02	12.0	2.2*	8.0	14.0%	i
Cc1cc(N2CCC(C)CC2)nc2ccc(N3C(=O)CCC3=O)cc12	1.03	4.0	5.04*	8.0	6.0%	nt
CC1CCc2cc(F)ccc2N1C(=O)CN1C(=O)c2ccccc2C1=O (centres undefined)	1.03	6.0	1.12	7.0	4.0%	i
O=C(c1cc2ccccc2o1)c1cccs1	1.17	3.0	1.09	1.0	1.0%	i
Cc1cc2c3nonc3ccc2n1-c1ccccc1	1.04	6.0	2.25*	6.0	6.0%	nt
N#Cc1c(N)n(C2CCCCC2)c2nc3ccccc3nc12	1.02	13.0	3.91*	2.0	8.0%	nt
Cc1ccc(C2C3=C(CC(C)(C)CC3=O)NC3=C2C(=O)CC(C)(C)C3)o1	1.03	10.0	1.15	13.0	9.0%	i
Cc1ccc2[nH]c3c(c2c1)CCC3=O	1	7.0	3.73*	9.0	8.0%	nt
COc1ccc(S(=O)(=O)N2CCN(C(=O)NC3CCCCC3)CC2)cc1OC	1.04	11.0	1.1	7.0	8.0%	i
CCN1C(=O)c2cccc3c(S(=O)(=O)NCc4ccco4)ccc1c23	1.05	8.0	2.29*	3.0	7.0%	i
Cc1ccc(-n2c(Cc3cccn3C)nnc2SCC(=O)NCc2ccco2)cc1	1	7.0	1.17	7.0	5.0%	i
Cc1ccc(-c2noc(CCC(=O)N(C)c3ccccc3C)n2)cc1	1	4.0	1.04	12.0	9.0%	i
COc1cc2c(cc1NC(=O)CSc1nnnn1-c1ccccc1)oc1ccccc12	1.04	6.0	2.17*	5.0	4.0%	i
